From the supplement of paper PMC6763611

Tested on: Plasmodium falciparum NF54
Experiment: growth inhibition relative to untreated control; higher = more inhibition
Settings: 72 h
Method in brief: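 P. falciparum NF54 ring stages (1% hematocrit, 1% parasitemia, 100 μL/well in 96-well half-area dark plates) were exposed for 72 h at 37 °C to single 5 μM or 1 μM doses of Pathogen Box compounds. The medium was minimal RPMI or minimal RPMI plus chorismate end-products (2.2 μM folate, 7.3 μM pABA, 7.3 μM pHBA, 111 μM tyrosine, 90 μM phenylalanine, tryptophan). Growth inhibition was read by SYBR Green, normalised to untreated controls, with uninfected erythrocytes as background.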

[1] = 1 µM, MM + chorismate end-products (CM screening medium)
[2] = 5 µM, MM + chorismate end-products (CM screening medium)

SMILES	growth inhibition [1] [%]	growth inhibition (1 µM, minimal medium (MM)) [%]	growth inhibition [2] [%]	growth inhibition (5 µM, minimal medium (MM)) [%]
Cc1noc(C)c1COc1cccc(C(=O)N=c2[nH]cccc2C)c1	< 0	< 0	< 0	< 0
NS(=O)(=O)c1cncc(-c2ccc3nccc(-c4cn[nH]c4)c3n2)c1	83.8	> 100	92.8	94.8
CS(=O)(=O)Cc1nc2ccccc2oc1=O	< 0	< 0	< 0	< 0
O=C(C1CCN(c2cc(-n3cccc3)ncn2)CC1)N1CCc2ccccc2C1	11.5	5.57	4.91	3.34
CNc1nnc(Sc2cnn(-c3ccccc3)c(=O)c2Cl)s1	27	16.6	79.8	62.1
Cc1c[nH]c(CCNC(=O)c2cc(-c3ccc(Cl)cc3)cs2)n1	> 100	> 100	97.3	94.7
c1ccc2c(c1)CN(CC1CC1)CC1(CCN(Cc3c[nH]c4cnccc34)CC1)O2	99	97.8	93.1	87.4
Cc1cc(NC(=O)c2ccc(S(=O)(=O)N(Cc3ccccc3)C(C)C)cc2)no1	95.5	> 100	99.8	93.1
Cc1cc(C)c2cc(C(=O)NC3CCCCCCC3)[nH]c2c1	34.2	0.728	55.4	< 0
CC(C)(C)n1nc(Cc2cccc3ccccc23)c2c(N)ncnc21	< 0	18.3	39.5	29.5
CC(=O)NC[C@@H]1CN(c2ccc(N3CCOCC3)c(F)c2)C(=O)O1	18.8	11.7	< 0	< 0
CCc1nc2ccc(Cl)cn2c1C(=O)NCc1ccc(N2CCC(c3ccc(OC(F)(F)F)cc3)CC2)cc1	< 0	< 0	91	71.4
